SRC1 inh: SRC1 coactivator transcriptional activity inhibitors, primary screen, cell-based, luminescence; Nuclear receptor coactivator 1 (Homo sapiens), Q15788; HEK293 GAL4-SRC1 luciferase reporter; inhibition, % at 3.6 µM; 0.12% of 360,000 active;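 active = inhibition above the campaign mean plus 3 SD, with each screening campaign given its own cutoff, cut at about 60% in these data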
Gli-Sufu block: Gli-Sufu pathway antagonists, primary screen, luciferase luminescence, Sufu-KO-LIGHT cells, uHTS; Sufu-KO-LIGHT fibroblasts, Gli luciferase reporter luminescence; inhibition, % at 5 µM; 0.74% of 340,000 active;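 active = inhibition above about 55%, limit read from the data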
NR2F2 inh: NR2F2 transcriptional activity inhibitors, primary screen, cell-based, luciferase reporter, HEK293T, luminescence; 0.7% of 370,000 active; COUP transcription factor 2 (Homo sapiens), P24468; inhibition, % at 8.6 µM; HEK293T NGFI-A luciferase reporter;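 active = inhibition above a per-plate cutoff, mean inhibition of test wells between control levels plus 3 SD, cut at about 38% in these data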;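 note: cells cotransfected with COUP-TFII expression vector driving the NGFI-A reporter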
NCOA3 inh: SRC3 coactivator transcriptional activity inhibitors, primary screen, cell-based, luminescence; inhibition, % at 3.6 µM; HEK293 GAL4-SRC3 luciferase reporter; 0.17% of 360,000 active;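 active = inhibition above a per-campaign cutoff, the mean of all compounds plus 3 SD, cut at about 60% in these data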;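 note: higher means less SRC3-driven luciferase light from the GAL4 reporter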
Target sequence (Q9Y6Q9 whole entry, looked up, the tested form may be a part): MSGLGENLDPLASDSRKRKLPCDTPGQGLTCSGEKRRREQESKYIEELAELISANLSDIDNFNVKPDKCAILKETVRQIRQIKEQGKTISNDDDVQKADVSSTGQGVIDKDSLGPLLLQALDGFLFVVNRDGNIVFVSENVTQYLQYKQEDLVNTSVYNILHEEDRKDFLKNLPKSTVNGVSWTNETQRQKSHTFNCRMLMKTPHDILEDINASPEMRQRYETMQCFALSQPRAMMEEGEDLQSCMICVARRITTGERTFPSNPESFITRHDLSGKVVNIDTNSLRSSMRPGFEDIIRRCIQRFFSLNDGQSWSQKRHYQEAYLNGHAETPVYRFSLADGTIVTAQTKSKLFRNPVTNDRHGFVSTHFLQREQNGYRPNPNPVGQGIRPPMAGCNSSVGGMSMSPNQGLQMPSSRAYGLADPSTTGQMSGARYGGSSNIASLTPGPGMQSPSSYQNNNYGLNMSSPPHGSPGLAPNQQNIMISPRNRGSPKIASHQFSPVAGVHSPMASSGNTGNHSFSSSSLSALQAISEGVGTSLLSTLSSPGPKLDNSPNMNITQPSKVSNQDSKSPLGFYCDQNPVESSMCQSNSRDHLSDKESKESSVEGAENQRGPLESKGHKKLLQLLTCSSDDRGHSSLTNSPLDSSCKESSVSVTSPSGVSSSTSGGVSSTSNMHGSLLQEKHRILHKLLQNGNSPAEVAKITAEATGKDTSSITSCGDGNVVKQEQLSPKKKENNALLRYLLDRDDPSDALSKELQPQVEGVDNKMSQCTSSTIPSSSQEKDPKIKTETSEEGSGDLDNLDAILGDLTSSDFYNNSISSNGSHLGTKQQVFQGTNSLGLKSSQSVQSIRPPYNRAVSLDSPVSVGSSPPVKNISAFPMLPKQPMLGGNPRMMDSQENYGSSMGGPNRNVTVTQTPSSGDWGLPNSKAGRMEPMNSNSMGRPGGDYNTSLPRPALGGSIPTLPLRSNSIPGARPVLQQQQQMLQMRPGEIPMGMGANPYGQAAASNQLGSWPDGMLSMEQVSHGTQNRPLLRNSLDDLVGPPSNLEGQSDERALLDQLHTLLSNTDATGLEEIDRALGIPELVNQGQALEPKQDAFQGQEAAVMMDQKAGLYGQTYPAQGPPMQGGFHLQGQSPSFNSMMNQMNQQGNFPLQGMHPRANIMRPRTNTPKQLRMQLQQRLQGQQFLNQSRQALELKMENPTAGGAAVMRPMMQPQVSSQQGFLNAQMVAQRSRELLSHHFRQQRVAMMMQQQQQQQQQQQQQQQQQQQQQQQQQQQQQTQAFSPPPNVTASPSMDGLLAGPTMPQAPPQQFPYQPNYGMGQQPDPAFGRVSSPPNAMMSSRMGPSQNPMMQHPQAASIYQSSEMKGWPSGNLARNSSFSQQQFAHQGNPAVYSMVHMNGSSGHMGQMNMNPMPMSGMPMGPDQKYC
NR5A2 inv ag: LRH-1 (NR5A2) inverse agonists, primary screen, cell-based, luminescence, HEK293T, StAR-luciferase reporter | LRH-1 transfected, 24 h | inhibition, % at 3.6 µM | 0.13% of 360,000 active;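 active = inhibition above the mean inhibition of all tested compounds plus 3 SD, cut at about 73% in these data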
NCOA2 inhibitor: inhibition of GAL4-SRC2 driven luciferase reporter, primary screen, SRC2 inhibitor project, cell-based, luminescence. 0.17% of 370,000 active. inhibition, % at 9 µM. AID 651957, 2012. HEK293 GAL4-SRC2 luciferase reporter. Nuclear receptor coactivator 2 (Homo sapiens), Q15596;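 active = inhibition above the mean inhibition of all tested compounds plus 3 SD, set per campaign, cut at about 52% in these data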
Gli antag conf: Gli-SUFU pathway antagonists, confirmation, single concentration, luciferase luminescence, Sufu-KO-LIGHT cells | shares compounds with Gli-Sufu block | Gli luciferase reporter | inhibition, % at 5 µM | 40% of 2,500 active;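 active = mean inhibition at 5 µM reaching about 45%, limit read from the data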
SufuKO cytotox: cytotoxicity in Sufu-KO-LIGHT cells, confirmation, cytotoxicity control for Gli-SUFU antagonist project, cell-based, ATP luminescence, single concentration. shares compounds with Gli-Sufu block. cytotoxicity, % at 5 µM. 32% of 2,500 active. AID 651994, 2013;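 active = mean cytotoxicity at 5 µM above about 25%, limit read from the data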;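 note: cells exposed to compound overnight for roughly 16 to 18 hours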
Wnt3a counter: Wnt3a reporter signal inhibition, confirmation, counter-screen for Gli-SUFU antagonist project, Wnt-LIGHT cells, luminescence, single concentration; shares compounds with Gli-Sufu block; Wnt3a-driven luciferase reporter; inhibition, % at 6.25 µM; 20% of 2,500 active;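 active = mean inhibition above about 25%, limit read from the data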
Each line names hits and unclear results; the compound was inactive in the other large screens (follow-up assays come after a bar, where shown). Shown are actives, neighbours in structure and some others; about 1.3% of the full set was active somewhere.

C(#Cc1ccccc1)C[N+]1(CC#Cc2ccccc2)CCCCC1	Gli-Sufu block 81 | Gli antag conf 79 | SufuKO cytotox 38 | Wnt3a counter inactive
COC(=O)C/C=C/[C@H](C)[C@@H](NC(=O)C(F)(F)F)c1ccccc1Br	none (no result: SRC1 inh, Gli-Sufu block, NCOA3 inh, NR5A2 inv ag)
CC12CCC(=O)C=C1CCC1C2C(O)CC2(C)C(c3csc(N)n3)CCC12 (stereo not drawn)	Gli-Sufu block 59 | Gli antag conf 61 | SufuKO cytotox inactive | Wnt3a counter 32
CSc1nnc(Cn2c(=O)sc3ccccc32)n1-c1ccccc1C	none | Gli antag conf inactive | SufuKO cytotox inactive | Wnt3a counter inactive
O=C(Cc1cccs1)Nc1cccc(-c2nc3ccccc3o2)c1	Gli-Sufu block 99 | Gli antag conf inactive | SufuKO cytotox inactive | Wnt3a counter inactive
S=C(Nc1ccc(Cl)cc1)NC1CC2CCCC(C1)N2C1CCCC1 (stereo not drawn)	Gli-Sufu block 60 | Gli antag conf inactive | SufuKO cytotox 31 | Wnt3a counter inactive
S=c1[nH]nc(CSCc2ccccc2Cl)n1C1CCCCC1	none | Gli antag conf inactive | SufuKO cytotox inactive | Wnt3a counter inactive
O=C(CSC(=S)N1CCCC1)c1cc(Br)cc(Br)c1O	Gli-Sufu block 85 (no result: SRC1 inh, NCOA3 inh, NR5A2 inv ag) | Gli antag conf inactive | SufuKO cytotox inactive | Wnt3a counter inactive
Cc1ccc(C)c(N2CC(O)(c3cccs3)[N+]3=C2CCCC3)c1 (stereo not drawn)	Gli-Sufu block 62 | Gli antag conf 50 | SufuKO cytotox 27 | Wnt3a counter inactive
CCn1c(C)nc2cc(-c3nnc(-c4c(-c5ccccc5)noc4C)o3)ccc21	Gli-Sufu block 70 | Gli antag conf 77 | SufuKO cytotox inactive | Wnt3a counter inactive
CC(C)C[C@H]1COc2cc(Br)ccc2S(=O)(=O)N1Cc1cn(Cc2ccc(Br)cc2)nn1	none (no result: SRC1 inh, Gli-Sufu block, NCOA3 inh, NR5A2 inv ag)
COCC1CCN(C(=O)c2cc(COc3ccc4ncccc4c3)on2)CC1	none
CCOC(=O)[C@@H](CCc1ccccc1)N[C@@H](C)C(=O)N1CCC[C@H]1C(=O)O	none (no result: SRC1 inh, Gli-Sufu block, NCOA3 inh, NR5A2 inv ag)
Cc1cc(C)c(C)c(S(=O)(=O)N2CCN(c3ncnc4ccccc34)CC2)c1C	none | Gli antag conf 71 | SufuKO cytotox inactive | Wnt3a counter inactive
COC(=O)c1ccc(-c2ccc(OC)c([C@H]3[C@H]4C=CC[C@@H](C)[C@@H]4C(=O)N3Cc3ccccc3)c2)cc1	none | Gli antag conf 50 | SufuKO cytotox 38 | Wnt3a counter inactive
CCCC(=O)NC(c1cccc([N+](=O)[O-])c1)c1ccc2cccnc2c1O (stereo not drawn)	none (no result: Gli-Sufu block)
CC(C)CC(=O)/C(=C/c1ccc(N(C)C)cc1)n1cncn1	none
COc1ccc2c(c1)CNC2CS(=O)(=O)NC1CCCC1 (stereo not drawn)	none (no result: SRC1 inh, Gli-Sufu block, NCOA3 inh, NR5A2 inv ag)
O=c1[nH]c(Nc2nc3ccccc3o2)nc2c1CCCC2	Gli-Sufu block 62 | Gli antag conf 64 | SufuKO cytotox 39 | Wnt3a counter 44
O=C(CCc1ccccc1-c1ccccc1CCNC(=O)c1ccccc1)NCc1ccccc1	none (no result: SRC1 inh, Gli-Sufu block, NCOA3 inh, NR5A2 inv ag)
O=C(NCc1cccnc1)/C(=C/c1ccc(-c2cccc(C(F)(F)F)c2)o1)NC(=O)c1ccccc1	none
CCOC(=O)c1ccc[n+]([O-])c1	none
O=C(Cn1c(-c2ccccc2)c[n+]2ccsc12)c1ccc(Br)cc1	none | Gli antag conf 45 | SufuKO cytotox inactive | Wnt3a counter inactive
O=C(c1ccc(S(=O)(=O)N2CCCCCC2)cc1)N1CCN(Cc2ccccc2)CC1	none
O=C(Nc1ccn(Cc2c(F)c(F)cc(F)c2F)n1)c1ccc(COc2ccccc2Cl)cc1	none (no result: NR2F2 inh, NCOA2 inhibitor)

Assay outcomes as filed in PubChem BioAssay.
